For 16 compounds, Potency and activity, negative = cell killing results are on record in PubChem BioAssay (NCATS).

Inconclusive results are not listed. Entries that show only a call come without a potency. Calls of active or inactive are those of the source. The call rests on the fitted dose curve; in most records, active means well fitted curve in the direction sought with a large enough effect; inconclusive means small, poorly fitted or top-dose-only effect, or another doubt; inactive means no such curve, though single readings can be large; an effect the other way counts as inactive or inconclusive.

The test system of the first experiment is Hek293T. Nature of the experiment: Primary qHTS to identify gynecologic anti-cancer compounds using libraries of approved drugs and bioactive compounds (AID 1345084). Further: nearly all actives have a fitted effect of over 55% in size. Further: potency means the concentration at half of the fitted maximal effect. As to conditions: Gynecologic cancer cell panel viability, ATPlite luminescence, 48 h, control line for the selectivity index; series mostly up to 57.5 µM. Summed up:
(§1)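 Five-concentration response, 48 h; readout is ATP-driven luciferase luminescence.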
(In general: In qHTS, concentration-response curves come from the screen itself.)
Regarding `Nc1ccc(C(=O)Nc2ccccc2N)cc1`, the Potency result was “inactive”.

With `CC(=O)Oc1ccc(C(c2ccc(OC(C)=O)cc2)c2ccccn2)cc1`, the Potency result is “inactive”.

For the compound `COc1cc(C=C2CCC/C(=C\c3ccc(O)c(OC)c3)C2=O)ccc1O`, the Potency entry is “inactive”.

As to `Cc1cccc(C)c1NC(=O)CN1CCN(CCCC(c2ccc(F)cc2)c2ccc(F)cc2)CC1`, the Potency result was “inactive”.

With `COc1cc(-c2ccc(=O)[nH]n2)ccc1OC(F)F`, the Potency entry was “inactive”.

Take `CCCCOc1cc(C(=O)NCCN(CC)CC)c2ccccc2n1`: the Potency result was “inactive”.

For the next experiment, the system named is JEG-3. The experiment is described as above. As to conditions: Gynecologic cancer cell panel viability, ATPlite luminescence, 48 h; series mostly up to 57.5 µM. Summed up: as §1
For orientation: In ATP-based viability assays light output follows the ATP content of the culture.
In the case of `COc1c(C)c2c(c(O)c1C/C=C(\C)CCC(=O)O)C(=O)OC2`, the Potency entry was “inactive”.

For the compound `Nc1ccc(C(=O)Nc2ccccc2N)cc1`, the Potency result is “inactive”.

For the compound `CC(=O)Oc1ccc(C(c2ccc(OC(C)=O)cc2)c2ccccn2)cc1`, the Potency result is “inactive”.

With `CN(C)/N=N/c1nc[nH]c1C(N)=O`, the Potency entry was “inactive”.

As for `CC(C)(C)CC(C)(C)c1ccc(O)c(Cc2ccc(Cl)cc2Cl)c1`, the Potency entry is “inactive”.

`Cc1cccc(C)c1NC(=O)CN1CCN(CCCC(c2ccc(F)cc2)c2ccc(F)cc2)CC1`: the Potency entry was “inactive”.

Consider `NC(=NCCCCCCN=C(N)/N=C(\N)Nc1ccc(Cl)cc1)/N=C(\N)Nc1ccc(Cl)cc1`, for which the Potency entry is “inactive”.

Regarding `Cc1ccccc1C(=O)Nc1ccc(C(=O)N2CCCC(N(C)C)c3ccccc32)cc1` (stereo unspecified), the Potency entry was “inactive”.

`COc1cc(-c2ccc(=O)[nH]n2)ccc1OC(F)F`: the Potency result is “inactive”.

As to `CCCCOc1cc(C(=O)NCCN(CC)CC)c2ccccc2n1`, the Potency entry was “inactive”.

On to `Cc1c(N(C)CS(=O)(=O)O)c(=O)n(-c2ccccc2)n1C`, for which the Potency entry is “inactive”.

The test system of another experiment is OV90. The description is as above. The settings on record: Gynecologic cancer cell panel viability, ATPlite luminescence, 48 h; series mostly up to 57.5 µM. Summed up: as §1
With `Oc1ccc(Cl)cc1Sc1cc(Cl)ccc1O`, the Potency entry was “inactive”.

With `C[C@@H]1CN(CCCn2c3ccccc3c3ccccc32)C[C@H](C)N1`, the Potency was 25.1 µM (active).

Regarding `COc1cc(C=C2CCC/C(=C\c3ccc(O)c(OC)c3)C2=O)ccc1O`, the Potency entry was “inactive”.

Consider `CC(C)(C)CC(C)(C)c1ccc(O)c(Cc2ccc(Cl)cc2Cl)c1`, for which the Potency result was “inactive”.

Turning to `CCCCCCC[N+](CC)(CC)CCCCc1ccc(Cl)cc1`, the Potency was 10 µM (active).

As to `Cc1ccccc1C(=O)Nc1ccc(C(=O)N2CCCC(N(C)C)c3ccccc32)cc1` (stereo unspecified), the Potency entry was “inactive”.

Regarding `COc1cc(-c2ccc(=O)[nH]n2)ccc1OC(F)F`, the Potency result is “inactive”.

As for `Cc1c(N(C)CS(=O)(=O)O)c(=O)n(-c2ccccc2)n1C`, the Potency entry is “inactive”.

The test system of a further experiment is PA-1. The description is as above. The settings on record: Gynecologic cancer cell panel viability, ATPlite luminescence, 48 h; series mostly up to 57.5 µM. Summed up:
as §1
For `COc1c(C)c2c(c(O)c1C/C=C(\C)CCC(=O)O)C(=O)OC2`, the Potency was 0.282 µM (active).

As to `Nc1ccc(C(=O)Nc2ccccc2N)cc1`, the Potency is 11.2 µM (active).

As for `CC(=O)Oc1ccc(C(c2ccc(OC(C)=O)cc2)c2ccccn2)cc1`, the Potency result was “inactive”.

Regarding `CCCCCCCCCCCCCCCC[N+](C)(C)CCN(Cc1ccc(OC)cc1)c1ncccn1`, the Potency is 15.8 µM (active).

`CC(C)(C)CC(C)(C)c1ccc(O)c(Cc2ccc(Cl)cc2Cl)c1`: the Potency entry was “inactive”.

Take `CCCCCCC[N+](CC)(CC)CCCCc1ccc(Cl)cc1`: the Potency is 4.47 µM (active).

Regarding `NC(=NCCCCCCN=C(N)/N=C(\N)Nc1ccc(Cl)cc1)/N=C(\N)Nc1ccc(Cl)cc1`, the Potency is 15.8 µM (active).

For the next experiment, the system named is SKOV3. The description is as above. As to conditions: Gynecologic cancer cell panel viability, ATPlite luminescence, 48 h; series mostly up to 57.5 µM. Summed up:
as §1
Turning to `Nc1ccc(C(=O)Nc2ccccc2N)cc1`, the Potency entry is “inactive”.

On to `CC(=O)Oc1ccc(C(c2ccc(OC(C)=O)cc2)c2ccccn2)cc1`, for which the Potency entry is “inactive”.

As to `Oc1ccc(Cl)cc1Sc1cc(Cl)ccc1O`, the Potency result is “inactive”.

On to `CCCCCCCCCCCCCCCC[N+](C)(C)CCN(Cc1ccc(OC)cc1)c1ncccn1`, for which the Potency was 20 µM (active).

Regarding `COc1cc(-c2ccc(=O)[nH]n2)ccc1OC(F)F`, the Potency result was “inactive”.

Take `Cc1c(N(C)CS(=O)(=O)O)c(=O)n(-c2ccccc2)n1C`: the Potency entry is “inactive”.

The test system of the next experiment is Tov-21-G. The experiment is described as above. As to conditions: Gynecologic cancer cell panel viability, ATPlite luminescence, 48 h; series mostly up to 57.5 µM. Summed up: as §1
Regarding `COc1c(C)c2c(c(O)c1C/C=C(\C)CCC(=O)O)C(=O)OC2`, the Potency is 1 µM (active).

For `CC(C)(C)CC(C)(C)c1ccc(O)c(Cc2ccc(Cl)cc2Cl)c1`, the Potency result is “inactive”.

For the compound `CCCCCCC[N+](CC)(CC)CCCCc1ccc(Cl)cc1`, the Potency was 20 µM (active).

In the case of `Cc1cccc(C)c1NC(=O)CN1CCN(CCCC(c2ccc(F)cc2)c2ccc(F)cc2)CC1`, the Potency entry was “inactive”.

On to `NC(=NCCCCCCN=C(N)/N=C(\N)Nc1ccc(Cl)cc1)/N=C(\N)Nc1ccc(Cl)cc1`, for which the Potency result is “inactive”.

`COc1cc(-c2ccc(=O)[nH]n2)ccc1OC(F)F`: the Potency result is “inactive”.

The test system of a further experiment is Tov112D. The description is as above. As to conditions: Gynecologic cancer cell panel viability, ATPlite luminescence, 48 h; series mostly up to 57.5 µM. Summed up:
as §1
`Nc1ccc(C(=O)Nc2ccccc2N)cc1`: the Potency entry was “inactive”.

For the compound `CCCCCCCCCCCCCCCC[N+](C)(C)CCN(Cc1ccc(OC)cc1)c1ncccn1`, the Potency is 20 µM (active).

`CC(C)(C)CC(C)(C)c1ccc(O)c(Cc2ccc(Cl)cc2Cl)c1`: the Potency entry is “inactive”.

As to `Cc1cccc(C)c1NC(=O)CN1CCN(CCCC(c2ccc(F)cc2)c2ccc(F)cc2)CC1`, the Potency result was “inactive”.

In the case of `NC(=NCCCCCCN=C(N)/N=C(\N)Nc1ccc(Cl)cc1)/N=C(\N)Nc1ccc(Cl)cc1`, the Potency result was “inactive”.

`Cc1ccccc1C(=O)Nc1ccc(C(=O)N2CCCC(N(C)C)c3ccccc32)cc1` (stereo unspecified): the Potency is 8.91 µM (active).

On to `COc1cc(-c2ccc(=O)[nH]n2)ccc1OC(F)F`, for which the Potency entry is “inactive”.

With `CCCCOc1cc(C(=O)NCCN(CC)CC)c2ccccc2n1`, the Potency entry was “inactive”.

System in another experiment: not listed separately
The experiment in a line: Drug repurposing screens with cells derived from glioblastoma tumor samples (AID 1345199). Further: nearly all actives have a fitted effect of over 40% in size. The settings on record: GBM patient neurospheres viability, ATP luminescence, 48 h; at 20 µM (top of the series); tumour line C. Summed up:
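Four patient lines of CD133+ GBM neurospheres were screened at several concentrations; hits were retested in those lines plus three slower-growing GBM lines, using 48-hour treatment and ATP-based viability.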
As for `COc1c(C)c2c(c(O)c1C/C=C(\C)CCC(=O)O)C(=O)OC2`, the activity, negative = cell killing is -18.6% (inactive).

`CCCCCCCCCCCCCCCC[N+](C)(C)CCN(Cc1ccc(OC)cc1)c1ncccn1`: the activity, negative = cell killing is -23.1% (inactive).

On to `CCCCOc1cc(C(=O)NCCN(CC)CC)c2ccccc2n1`, for which the activity, negative = cell killing was 9.91% (inactive).

For `Cc1c(N(C)CS(=O)(=O)O)c(=O)n(-c2ccccc2)n1C`, the activity, negative = cell killing is -2.96% (inactive).
